Screening results from PubChem.
DAT uptake mod: modulates human dopamine transporter uptake under cocaine; actives 1.3% (n = 110,000); Q01959; LLC-PK1 hDAT cells, [14C]-dopamine uptake with cocaine IC80; actives deviate in either direction; B-score at 10 µM;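 active = Z score or B-score, a plate-position-corrected score, falls beyond the plate's 99.7% confidence bounds, in either direction; inactive = both scores lie inside the 99.7% bounds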;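 also: scored against the spread of the other compound wells on the same plate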
Target sequence (Q01959 whole entry, looked up): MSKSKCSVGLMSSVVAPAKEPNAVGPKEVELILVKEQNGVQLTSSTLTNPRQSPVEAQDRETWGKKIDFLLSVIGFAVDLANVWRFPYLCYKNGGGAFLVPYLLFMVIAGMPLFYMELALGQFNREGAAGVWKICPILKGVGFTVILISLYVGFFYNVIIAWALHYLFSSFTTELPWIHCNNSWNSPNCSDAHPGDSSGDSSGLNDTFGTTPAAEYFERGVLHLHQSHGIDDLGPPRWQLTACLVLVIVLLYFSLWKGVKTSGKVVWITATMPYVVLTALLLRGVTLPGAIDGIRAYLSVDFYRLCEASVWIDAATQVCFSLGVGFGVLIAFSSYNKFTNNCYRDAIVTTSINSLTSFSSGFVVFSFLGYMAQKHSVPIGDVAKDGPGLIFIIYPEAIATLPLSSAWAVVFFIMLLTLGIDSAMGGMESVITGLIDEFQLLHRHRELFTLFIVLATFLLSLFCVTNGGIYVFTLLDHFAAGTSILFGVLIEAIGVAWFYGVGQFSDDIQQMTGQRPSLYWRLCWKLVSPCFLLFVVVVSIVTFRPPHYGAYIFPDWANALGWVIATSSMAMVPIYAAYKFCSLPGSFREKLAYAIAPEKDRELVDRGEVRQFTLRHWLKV
PKA kinase inh: inhibitors of human protein kinase A; P17612; PKA Kemptide phosphorylation, Kinase-Glo ATP luminescence; inhibition, % at 6 µM; actives 0.1% (n = 65,000);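 active = inhibition above the screen-wide mean inhibition plus 3 SD, cut at about 21% in these data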
JNK3 blocker: inhibitors of human JNK3 kinase | actives 0.61% (n = 60,000) | P53779 | AID 746 | inhibition, % at 8 µM | purified JNK3 kinase activity, HTS; in the data active = inhibition above about 17%;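 also: 0% = DMSO and 100% = reference inhibitor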
ROCK2 inh: inhibitors of human Rho kinase 2 | actives 0.35% (n = 60,000) | AID 604 | inhibition, % at 6 µM | purified ROCK2, Kinase-Glo ATP depletion luminescence;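 active = inhibition above the screen-wide mean inhibition plus 3 SD, cut at about 18% in these data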;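 also: plate controls were DMSO wells for no effect and Y-27632 control wells after no-enzyme background subtraction for full effect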
D1 allo mod: allosteric modulators of human D1 dopamine receptor | P21728 | HEK293 D1, CRE-luciferase, dopamine EC30 potentiation; actives deviate in either direction | B-score at 10 µM | actives 5.9% (n = 58,000);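 active = luminescence count or its row- and column-corrected plate score outside the 99.7% band of the plate's sample wells, on either side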
Active calls of the source: *; . = no result shown. Shown is part of a subset that was picked to be rich in hits.

SMILES	DAT uptake mod	PKA kinase inh	JNK3 blocker	ROCK2 inh	D1 allo mod
c1csc(Cn2c(-c3cccs3)nc3ccccc32)c1	0.16	2	1	-3	3
O=c1c2c(n3cnnc3n1-c1ccccc1)-c1ccccc1CC21CCCCC1	1.6	.	.	.	.
COc1ccc[nH]c1=O	-1.2	-5	-3	-2	.
O=C(Nc1ccc(N2CCCCC2)cc1)c1ccccc1	-0.19	-10	-6	-10	-4.8*
CCOC(=O)N1CCC(N2Cc3cccc(C(=O)NCc4ccc(C)cc4)c3C2=O)CC1	0.16	3	-1	0	0.86
O=S(=O)(c1cnc[nH]1)N1CCc2ccccc21	0.041	-3	3	-1	-0.41
COc1ccccc1NC(=O)COC(=O)c1cnccn1	0.45	.	.	.	.
NC(=O)c1ccsc1NC(=O)CSc1ccccc1F	-0.84	0	16	-3	-3.5*
C(=N\c1nccs1)/Nc1nccs1	0.062	1	2	1	2.4
O=C(CNC(=O)c1ccc(Cl)cc1Cl)NCCCn1ccnc1	-0.82	.	.	.	.
O=C(Nc1ccc2c(c1)OCO2)c1ccc2nc[nH]c2c1	-1.9*	.	.	.	.
Cc1cc(NC(=O)CSc2nnnn2Cc2ccccc2)no1	-0.77	8	-5	2	.
C#CCNC(=O)C1=C[C@@H](c2ccc(Br)cc2)C[C@@H](OCCCCO)O1	0.0051	.	.	.	.
CCOCCn1c(SCCc2ccccc2)nc2c1c(=O)[nH]c(=O)n2C	-0.0081	7	6	2	0.51
COc1ccc(C)cc1NC(=O)CSc1nnnn1Cc1ccccc1	0.45	10	-4	4	0.38
COC(=O)c1cccc(Cn2nnc3ccccc3c2=O)c1	0.24	10	17*	4	3.9
O=C(CNCCC1=CCCCC1)Nc1ccccc1N1CCCCC1	-0.4	3	1	0	-0.34
CC(OC(=O)C1CCN(S(=O)(=O)c2ccc(Cl)cc2)CC1)C(=O)N1CCc2ccccc21 (configuration not stated)	-0.33	.	.	.	.
O=C1CSC(c2cn(-c3ccccc3)nc2-c2ccccc2)N1Cc1ccco1 (configuration not stated)	-0.049	2	2	2	1.2
O=C(CCCn1c(=O)c2sccc2n(Cc2ccc(F)cc2)c1=O)NCc1ccco1	0.094	10	-4	5	0.24
O=C(CSc1nnc(CN2CCCCCC2=O)n1-c1ccccn1)NCC(F)(F)F	-0.041	5	-1	6	-3.3*
COc1ccc(OC)c(S(=O)(=O)N2CCC(C(=O)N3CCN(Cc4ccccc4)CC3)CC2)c1	-0.55	6	4	2	-5.1*
COc1ccc(-c2cc(-c3ccc(OC)c(OC)c3)n[nH]2)c(O)c1	0.0039	.	.	.	.
Cn1c(=O)c2c(nc(SCC(=O)Nc3ccc(N4CCOCC4)c(Cl)c3)n2C)n(C)c1=O	.	0	0	0	0.037
CC(C)NC(=O)C12CC3CC(C1)CC(n1cnc(Cl)n1)(C3)C2	0.26	.	.	.	.
SMILES	DAT uptake mod	PKA kinase inh	JNK3 blocker	ROCK2 inh	D1 allo mod
COC(=O)c1ccc[n+](CCc2c[nH]c3ccccc23)c1	0.38	.	.	.	.
O=C(O)CCSc1ccc2ccccc2n1	1	3	28*	4	-1.8
O=c1nccc(NCc2ccco2)[nH]1	0.22	-3	5	-1	-3*
O=C(c1ccco1)N1CCN(CC(O)COc2ccc3oc4ccccc4c3c2)CC1 (configuration not stated)	2.6*	-4	-3	0	-0.021
Cc1ccc(-c2cc(C(=O)Nc3nn[nH]n3)c3ccccc3n2)cc1	0.032	.	.	.	.
CCOc1cccc(NC(=O)C2CCCN(S(=O)(=O)c3ccc(-n4cnnn4)cc3)C2)c1 (configuration not stated)	-0.04	2	21*	-2	1.1
O=C(NCCc1cn2ccsc2n1)C1CCCCC1	0.078	-2	-5	3	-0.32
c1ccc(-n2ncc3c(NCc4ccco4)ncnc32)cc1	1.3	-4	20*	3	-0.85
COc1ccc(-c2c(NC(=O)c3ccco3)n(C)c3ccccc3c2=O)cc1	-0.48	.	.	.	.
Cc1cc(C(=O)NCCN2CCN(c3cccc(Cl)c3)CC2)n(-c2ccccc2)n1	-0.19	2	0	0	-3.2*
Nc1c(S(=O)(=O)c2cccs2)c2nc3ccccc3nc2n1Cc1cccs1	-0.82	9	4	6	0.58
O=c1oc(-c2ccc(Br)o2)nc2ccccc12	-2	.	.	.	.
CC(=O)N1CCc2cc(S(=O)(=O)NC(CC(C)C)C(=O)N3CCc4ccccc4C3)ccc21 (configuration not stated)	-0.43	0	0	3	1.2
O=C(Nc1ccc(N2CCOCC2)cc1)Nc1ccc2nc(-c3ccco3)c(-c3ccco3)nc2c1	2.2	4	0	42*	2.7
COc1cc(/C=N/N(C)c2ccccc2)cc(Cl)c1O	-0.13	.	.	.	.
Cc1ccc2nsnc2c1S(=O)(=O)N1CCN(Cc2ccc3c(c2)OCO3)CC1	5.4*	11	-1	4	3.9
CC(C)c1ccc2oc(-c3cc(N)ccc3O)nc2c1	-0.33	1	1	0	-3.9*
CCCCN(CCCNc1ncnc2nc[nH]c12)c1ccccc1	1.1	8	-3	6	-3.5*
Cc1ccc(Cn2cc(SCC(N)=O)c3ccccc32)cc1	-1	.	.	.	.
CCN(CC)C(=O)CSc1nc2ccccc2c(=O)n1-c1ccccc1OC	1.9*	8	7	5	.
Cc1ccc(C(=O)O)cc1S(=O)(=O)N1CCSCC1	-9.1*	9	1	0	-0.38
O=C(O)CSc1ncnc2c1oc1ccccc12	-0.5	.	.	.	.
CCOC(=O)c1sc(SCc2ccccc2)c2c1CC(C)(C)CC2=O	1.1	.	.	.	.
O=C(CC(c1ccccc1)c1ccccc1O)NCCN1CCOCC1 (configuration not stated)	-7.8*	-5	.	.	0.025
CC(=O)c1cccc(NC(=O)c2cnn3ccccc23)c1	0.97	-3	15	-4	-2.6*
Clc1cccc(-c2ccc(/C=N/n3cnnc3)o2)c1	-0.021	6	4	5	-5.1*
CCOC(=O)c1c(NC(=O)CN2CCOCC2)sc2c1CC(C)(C)OC2	0.99	4	6	2	.
O=C(CC(c1ccco1)C1CCCCC1=O)c1ccccc1 (configuration not stated)	-0.065	.	.	.	.
CC(C)(C)C(=O)NCCCc1nc2ccccc2n1CCCOc1ccc(Cl)cc1	3.4*	.	.	.	.
CCC(C)(C)NC(=O)C(c1ccco1)N(C(=O)CNC(=O)c1cccs1)c1cccnc1 (configuration not stated)	-8.2*	.	.	.	.
